{
  "source": "PubChem BioAssay (NCATS)",
  "note": "Results filed as inconclusive are left out. A call without a number means that no potency is given here. Active and inactive are the calls of the source. Calls come from the whole dose curve; as a rule, active = well fitted cell-killing curve with a large enough effect; inconclusive = small, poorly fitted or top-dose-only effect; inactive = flat fitted curve, though single readings scatter.",
  "data": [
    {"assay": "Cell Viability - LYMP1-002 - Assay at 40 hr (AID 994); note: nearly all actives have a fitted effect of over 60% in size", "settings": "LYMP1-002 lymphoblastoid cell viability; series mostly up to 92.2 µM", "excerpt": "NIH Chemical Genomics Center [NCGC]\nNIH Molecular Libraries Screening Centers Network [MLSCN]\nNational Institutes of Environmental Health Sciences [NIEHS]\nNational Toxicology Program [NTP]\nWe have developed a 1536-well cell-based assay for quantitative high throughput screening (qHTS) against a number of cell lines to determine in vitro cytotoxicity of small molecules. This particular assay uses a human lymphoblastoid cell line (LYMP1-002) purchased from Coriell Institute for Medical Research.\nNCGC Assay Protocol Summary:\nThe CellTiter-Glo luminescent cell viability assay (Promega) is a homogeneous method to measure the number of viable cells in culture. The end point readout of this assay is based on quantitation of intracellular ATP, an indicator of metabolic activity, using the luciferase reaction. Luciferase catalyzes the oxidation of beetle Luciferin to oxyluciferin and light in the presence of ATP. The luminescent signal is proportional to amount of ATP present.\nUsing the CellTiter-Glo luminescent cell viability assay, the amount of cellular ATP was measured in the lymphoblastoid cell line with complete culture medium following compound treatment for 40 hours. The assay was performed in opaque white Kalypsys 1536-well plates. In the screen, tetraoctylammonium bromide was used as positive control. Library compounds were measured for their ability to cause acute toxicity in the cell line, as reflected by a decrease in intracellular ATP levels, in a concentration-dependent manner. […] AC50 values were determined from concentration-response data modeled with the standard Hill equation.\nqHTS protocol for CellTiter Glo lymphoblastoid cellular assay\n[Step] [Parameter] [Value] [Description]\n1. Reagent; 5 uL; 2500 lymphoblastoid cells/well\n2. Time; 5 hr; 37 C incubation\n4. Controls; 23 nL; Tetraoctylammonium bromide 6.4pM to 92 uM\n5. Time; 40 hr; 37 C incubation\n6. Reagent; 5 uL; CellTiter Glo reagent\n7. Time; 30 min; Room Temperature\n8. Detection; Luminescence; Viewlux plate reader\nKeywords: cell viability, cytotoxicity, lymphoblastoid cell line, luminescence, NTPHTS, NTPHTS_NCGC, NIEHS, DSSTox, MLSMR, MLSCN, NIH Roadmap, qHTS, NCGC", "values": [
      {"smiles": "C[C@@H]1CC2(OC3C[C@@]4(C)C5=CC[C@H]6C(C)(C)C(O[C@@H]7OC[C@@H](O)[C@H](O)[C@H]7O)CC[C@@]67C[C@@]57CC[C@]4(C)C31)OC(O)C1(C)OC21", "note": "(stereo not given in full)", "Potency": "inactive"},
      {"smiles": "ClCCl", "Potency": "inactive"},
      {"smiles": "OC/C(Br)=C(\\Br)CO", "Potency": "inactive"},
      {"smiles": "CCOC(=O)OCC", "Potency": "inactive"},
      {"smiles": "Cc1cc(C)c(N)cc1C", "Potency": "inactive"},
      {"smiles": "O=C1CCC(=O)O1", "Potency": "inactive"},
      {"smiles": "O=Cc1c(Cl)cccc1Cl", "Potency": "inactive"},
      {"smiles": "COC(=O)CS", "Potency": "inactive"},
      {"smiles": "O=C(O)CNC(=O)c1ccc(CO)o1", "Potency": "inactive"},
      {"smiles": "O=[N+]([O-])c1ccc2nc[nH]c2c1", "Potency": "inactive"},
      {"smiles": "ClC/C=C/CCl", "Potency": "inactive"},
      {"smiles": "NC(=S)NNC(N)=S", "Potency": "inactive"},
      {"smiles": "CC(=O)OC(C)=O", "Potency": "inactive"},
      {"smiles": "CNC(=O)c1ccccc1", "Potency": "inactive"},
      {"smiles": "Nc1nc(CC(=O)O)cs1", "Potency": "inactive"},
      {"smiles": "Nc1cc(Cl)c(N)c(Cl)c1", "Potency": "inactive"},
      {"smiles": "CC(=O)OCCC(C)C", "Potency": "inactive"},
      {"smiles": "c1ccc2[nH]cnc2c1", "Potency": "inactive"},
      {"smiles": "NCCCCCCN", "Potency": "inactive"},
      {"smiles": "COc1ccc(N)c(C)c1", "Potency": "inactive"},
      {"smiles": "Cc1cccc(C(=O)O)c1[N+](=O)[O-]", "Potency": "inactive"},
      {"smiles": "Cc1ccc2oc(=O)ccc2c1", "Potency": "inactive"},
      {"smiles": "Clc1ccccn1", "Potency": "inactive"},
      {"smiles": "CC(C)=CCC/C(C)=C/C=O", "Potency": "inactive"},
      {"smiles": "C[C@@H]1O[C@@H](O[C@@H]2[C@@H](O)[C@H](OCCc3ccc(O)c(O)c3)O[C@H](CO[C@@H]3O[C@H](CO)[C@@H](O)[C@H](O)[C@H]3O)[C@H]2OC(=O)/C=C/c2ccc(O)c(O)c2)[C@H](O)[C@H](O)[C@H]1O", "Potency": "inactive"},
      {"smiles": "CCC1CO1", "note": "(stereo not given)", "Potency": "inactive"},
      {"smiles": "CCNc1ccccc1", "Potency": "inactive"},
      {"smiles": "CCCCCCCCN", "Potency": "inactive"},
      {"smiles": "CCNS(=O)(=O)c1ccc(C)cc1", "Potency": "inactive"},
      {"smiles": "Nc1cccc2c(=O)[nH][nH]c(=O)c12", "Potency": "inactive"},
      {"smiles": "C=Cc1ccc(C=C)cc1", "Potency": "inactive"},
      {"smiles": "OC(CCl)CCl", "Potency": "inactive"},
      {"smiles": "COC(=O)CCC(=O)OC", "Potency": "inactive"},
      {"smiles": "CC(O)COC(C)(C)C", "note": "(stereo not given)", "Potency": "inactive"},
      {"smiles": "Nc1cccc(C(F)(F)F)c1", "Potency": "inactive"},
      {"smiles": "Cc1ccc2ccccc2c1[N+](=O)[O-]", "Potency": "inactive"},
      {"smiles": "C=C(C)C(=O)OC", "Potency": "inactive"},
      {"smiles": "CC(O)CC(C)O", "note": "(stereo not given)", "Potency": "inactive"},
      {"smiles": "Nc1ccc(Cl)cc1[N+](=O)[O-]", "Potency": "inactive"},
      {"smiles": "CC/C=C/C#N", "Potency": "inactive"}
    ]}
  ]
}
